Assays:
[1] = tested on: P. falciparum NF54-pfs16-GFP early (I-III) stage gametocytes; assay: relative % inhibition of viable gametocyte number; higher = more gametocytocidal; settings: stage: early (I-III) gametocyte, incubation 72 h
Procedure, shortened: (§1)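 Magnet-isolated NF54 pfs16-GFP gametocytes at early (I/IIa, day 2) or late (day 8) stage were exposed to compound at 5 or 0.5 µM for 72 h at 37°C, 5% CO2, 5% O2, at 10% parasitaemia and 0.1% haematocrit. Elongated GFP objects with MitoTracker Red signal above cut-off were counted as viable by confocal imaging. Relative inhibition was normalised to in-plate vehicle and positive-control wells.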

[2] = tested on: P. falciparum NF54-pfs16-GFP late (IV-V) stage gametocytes; assay: as above; settings: stage: late (IV-V) gametocyte, incubation 72 h
Procedure, shortened: as §1

Row | Compound | relative % inhibition ([1]; 0.5 µM) | relative % inhibition ([1]; 5 µM) | relative % inhibition ([2]; 0.5 µM) | relative % inhibition ([2]; 5 µM)
1 | O=C(Nc1ccsc1C(=O)NC1CCCCC1)c1ccc(F)cc1 | -1.56% | 19.9% | -4.86% | -23.6%
2 | CCOC(=O)c1cnc2ccc(OC)cc2c1NCc1ccccc1 | 26.4% | 17.1% | 10.1% | 2.07%
3 | CNCCCNc1ccnc2cc(Cl)ccc12 | 106% | 106% | 26.6% | 39.1%
4 | O=C(Nc1ccc(N2CCN(Cc3ccccc3)CC2)cc1)c1cccs1 | 14.2% | 6.41% | 6.6% | 16.2%
5 | CCCCCCc1cc2cc(-c3csc(C=Cc4ccccc4)n3)c(=O)oc2cc1O | 18.9% | 101% | 31.2% | 104%
6 | CN(C)c1ccc(C=Cc2nc(=O)c3ccccc3o2)cc1 | -10.1% | -23% | 27.4% | 88.2%
7 | Cc1cc(C=C2SC(=Nc3ccccc3)N(C3CCCC3)C2=O)c(C)n1-c1ccc(Cl)cc1 | 15% | 2.67% | -2.31% | 31.2%
8 | COc1ccc2nc(C)cc(Nc3ccccc3O)c2c1 | 6.33% | 20.9% | -7.14% | 18.4%
9 | COc1ccc(Nc2nc(NCc3ccccc3)c3ccccc3n2)cc1 | 84.8% | 98.1% | 81.6% | 107%
10 | Oc1ccccc1CNCC12CC3CC(CC(C3)C1)C2 | 91.6% | 84.2% | 44.7% | 29.3%
11 | CN1C=C(c2ccc3ccccc3n2)C(c2c[nH]c3ccccc23)c2ccccc21 (centres undefined) | 16.1% | 49.6% | 19.8% | 34.8%
12 | COc1cc2cc(C(=O)Nc3ccccc3)c(N)nc2cc1OC | 16.8% | 99% | 3.1% | -13.4%
13 | CCCCCCc1cc2cc(-c3nc4ccccc4[nH]3)c(=Nc3ccccc3C)oc2cc1O | 60.1% | 100% | 35% | 52.7%
14 | OC(CNCC1CCCO1)Cn1c2ccc(Cl)cc2c2cc(Cl)ccc21 (centres undefined) | 16.5% | 31.6% | 45.5% | 75.6%
15 | FC(F)(F)c1cccc(Nc2nc3ccccc3nc2Nc2cccc(C(F)(F)F)c2)c1 | 96.8% | 102% | 105% | 103%
16 | CCOc1ccc(-n2cc(-c3ccccc3)c3c(SCc4cc(C)ccc4C)ncnc32)cc1 | -4.24% | -7.96% | 11.3% | 19.7%
17 | CCCCc1ccc(NS(=O)(=O)c2cc3c4c(c2)CCN4C(=O)CC3)cc1 | 12.3% | 1.37% | 0.5% | -7.42%
18 | COc1cccc(C=Cc2nc(=O)c3ccccc3o2)c1OC | -6.76% | -17.9% | 50.6% | 94%
19 | Clc1ccc2[nH]c3c(NCCCN4CCOCC4)ncnc3c2c1 | 61.4% | 97.5% | 12.4% | 17.7%
20 | CCN(CC)c1ccc(NC(=O)c2cccs2)cc1 | -1.58% | -23.9% | 16.7% | 43.6%
21 | CCCCN(CCCC)S(=O)(=O)c1ccc(NC(=O)c2ccco2)cc1 | 16.5% | 7.65% | 7.52% | 1%
22 | CCC(C)NCC(O)(c1ccc(Cl)cc1)c1ccc(Cl)cc1 (centres undefined) | 16.2% | 102% | 27.1% | 58.3%
23 | Cc1ccc2nc(C)cc(Nc3cccc(C(F)(F)F)c3)c2c1 | -7.3% | 60.2% | 26.7% | 19.3%
24 | CC(NCc1ccccc1)c1cc(Cl)ccc1O (centres undefined) | 15.7% | 89.5% | 15.3% | 53.3%

Row | Compound | relative % inhibition ([1]; 0.5 µM) | relative % inhibition ([1]; 5 µM) | relative % inhibition ([2]; 0.5 µM) | relative % inhibition ([2]; 5 µM)
25 | COc1ccccc1CNC(=O)C1c2ccccc2C(=O)N(CC(C)C)C1c1cccs1 (centres undefined) | -0.661% | 31.9% | -10.4% | -4.52%
26 | CCOc1ccc(C=Cc2nc(=O)c3ccccc3o2)cc1 | 4.08% | 22.2% | 22.3% | 21.6%
27 | OC1=C2C(=Nc3ccccc3SC2c2ccc(Br)cc2)c2ccccc21 (centres undefined) | 3.13% | 35.9% | 71.4% | 73%
28 | O=C(NC1CCN(Cc2ccccc2)CC1)c1cc(C(=O)NC2CCN(Cc3ccccc3)CC2)cc(C(=O)NC2CCN(Cc3ccccc3)CC2)c1 | 20.3% | 82% | 0.475% | 31.9%
29 | CCCCOC(=O)c1ccc(Nc2cc(C)nc3ccc(OC)cc23)cc1 | -28.1% | 70% | 13.1% | 18.5%
30 | CSC1=NC(=Nc2c(C)cccc2C)C2(CCC(C(C)(C)C)CC2)N1c1ccc(Cl)cc1 (centres undefined) | 24.7% | 4.25% | 93.4% | 103%
31 | CCc1ccc(CNCC(O)c2ccccc2)cc1 (centres undefined) | 9.08% | 44.3% | 3.65% | 11.4%
32 | Cc1cc(NC(=O)c2ccc(-c3ccccc3)cc2)no1 | -6.51% | 24.9% | 13.3% | 36.8%
33 | CN(C)c1ccc(C(O)(c2ccc(N(C)C)cc2)c2ccc(N(C)C)cc2)cc1 | 81.4% | -12.4% | 102% | 103%
34 | CCn1c2c(c(=N)c3c1CCC3)CCCC2 | -1.17% | 25.3% | 10.1% | -7.91%
35 | CN(C)c1ccc(-c2nc3cc(N)ccc3[nH]2)cc1 | -6.62% | 18.8% | -13.1% | -10.8%
36 | CCOc1cc(Cl)c(C(C)NC(=O)c2ccccc2)cc1OCC (centres undefined) | 15.1% | 34.5% | 8.2% | 38.7%
37 | CCOC(=O)c1cn(CC)c2cc(N(C)CCc3ccc(OC)c(OC)c3)c(F)cc2c1=O | 38.6% | 51.6% | 72.3% | 97.7%
38 | Cc1cc(C)cc(Nc2cc(C)nc3nc(C(F)(F)F)nn23)c1 | -6.02% | 10% | -4.65% | -1.16%
39 | O=C(Nc1cccc(C2=NCCN2)c1)Nc1cccc(C2=NCCN2)c1 | 9.97% | 6.29% | 10.7% | -30.3%
40 | CCCC(c1nnnn1C1CCCCC1)N1CCN(C(=O)c2ccco2)CC1 (centres undefined) | 0.873% | -28.3% | -2.74% | 2.82%
41 | COC(=O)c1ccc(C2C3=C(O)CC(c4ccc(F)cc4)CC3=Nc3ccccc3N2C(=O)c2ccccc2)cc1 (centres undefined) | 26.9% | 103% | 88.6% | 98.4%
42 | CCCn1c(=N)c(C(=O)NC2CCCCC2)cc2c(=O)n3cccc(C)c3nc21 | 13.4% | 24.4% | -19.9% | 8.02%
43 | COc1cccc(Cn2c(Oc3ccccc3)nc3c2c(=O)n(C)c(=O)n3C)c1 | 1.22% | -14% | 6.35% | 9.52%
44 | COc1ccc2nc(C)cc(Nc3ccc(Cl)cc3)c2c1 | -10.1% | 13.9% | 7.89% | 11.7%
45 | CC(Oc1ccc(NC(=O)c2cccs2)cc1)C(=O)c1ccc(Cl)cc1 (centres undefined) | 10.9% | 23% | 16.4% | 52.1%
46 | Cc1cccc(Nc2nc(N)c3ccccc3n2)c1 | -18.5% | -18.1% | -5.43% | 5.81%
47 | COc1cccc(C(=O)Nc2ccc(-c3nc4ccccc4[nH]3)cc2)c1 | 12.4% | -15.3% | 20% | -5.77%
48 | CCOc1cc2c(cc1OCC)C(c1cc(Cl)c(O)c(OCC)c1)NCC2 (centres undefined) | 8.41% | 94.7% | 29.4% | 18.2%

Row | Compound | relative % inhibition ([1]; 0.5 µM) | relative % inhibition ([1]; 5 µM) | relative % inhibition ([2]; 0.5 µM) | relative % inhibition ([2]; 5 µM)
49 | CN(C)CCNc1cc(-c2ccccc2)nc2ccccc12 | -7.32% | -20.1% | -18.3% | 6.35%
50 | COc1ccc2c(c1)C1(Nc3ccccc3-c3nc4ccccc4n31)C(=O)N2 (centres undefined) | 55.7% | 84.8% | 37.6% | 63.5%
51 | O=[N+]([O-])c1ccc(C=NNc2nc3ccccc3[nH]2)cc1 | 26.8% | 59.1% | -1.37% | -1.1%
52 | CCOC(=O)c1cnc2ccc(OC)cc2c1Nc1ccc(N2CCN(C)CC2)cc1 | 53% | 24.4% | 11.9% | 19.4%
53 | COc1cc(C(=O)ON=C(N)Cc2cccc3ccccc23)cc(OC)c1OC | -8.44% | 74.1% | 2% | 82.3%
54 | Cc1ccc(C2CC(C(F)(F)F)n3nc(C(=O)N4CCN(C(c5ccccc5)c5ccccc5)CC4)cc3N2)cc1 (centres undefined) | 3.32% | 13.2% | 17.1% | -7.7%
55 | COc1ccc(C(C)=O)cc1N1C(=O)C2C(C1=O)C1(c3ccccc3)C(=O)C2(c2ccccc2)C(c2ccc(C)cc2)=C1c1ccc(C)cc1 (centres undefined) | 52.9% | 93.5% | 78.9% | 73.1%
56 | Cc1sc2ncnc(Sc3nc4ccccc4[nH]3)c2c1C | 89.7% | 91.1% | 30.6% | 94.5%
57 | FC(F)(F)c1cccc(CNC2CCN(CCc3ccccc3)CC2)c1 | -2.89% | 82.2% | 1.32% | -17.4%
58 | Cc1cc(N2CCN(C3CCCC3)CC2)n2c(nc3ccccc32)c1C#N | -10.1% | -15.8% | 11.3% | 6.77%
59 | Cc1cc(NCCN2CCCCC2)c2ccc3ccccc3c2n1 | 10.2% | 97.3% | 4.67% | 36.7%
60 | Cc1ccc(N2C3c4ccccc4N(S(=O)(=O)c4ccc(C)cc4)C2c2ccccc2N3S(=O)(=O)c2ccc(C)cc2)cc1 | 61% | 95.1% | 95% | 98.9%
61 | CN(C)c1ccc(N2C(N)=NC(N)=NC2(C)C)cc1 | -7.59% | -3.16% | 20.3% | -8.27%
62 | COc1cccc(-c2nn(C)c3sc(C(=O)NCCN4CCN(c5ccccc5F)CC4)cc23)c1 | 12.4% | 82.5% | 16.7% | 4.42%
63 | CCCCNCC(O)(c1ccc(Cl)cc1)c1ccc(Cl)cc1 | 10.1% | 88.5% | 12.2% | 44%
64 | CC(C)(C)c1ccc(C2CC3=Nc4ccccc4N(C(=O)c4ccccc4Cl)C(c4ccc(F)cc4)C3=C(O)C2)cc1 (centres undefined) | 20% | 80.4% | 60.8% | 89.9%
65 | Cc1ccc(-c2nc3ccccc3o2)cc1NCc1cc(Cc2ccccc2)ccc1O | 9.8% | 95.1% | 13.4% | 48.6%
66 | CCOC(=O)C1CCN(C(=O)CN2C(=O)c3ccccc3C2c2c[nH]c3ccccc23)CC1 (centres undefined) | 7.45% | 98.3% | 28.9% | 63.3%
67 | COc1ccc(C2c3ccc4ccccc4c3Oc3ncn(CCCn4ccnc4)c(=N)c32)cc1OC (centres undefined) | 59.1% | -9.76% | 49.2% | 74.6%
68 | COc1cccc(Nc2nc(NCCO)c3ccccc3n2)c1 | 0% | -12.9% | 17.4% | 50.8%
69 | Oc1ccc(-c2nc(-c3ccc4oc5ccc(-c6[nH]c(-c7ccc(O)cc7)nc6-c6ccccc6)cc5c4c3)c(-c3ccccc3)[nH]2)cc1 | 92.1% | 107% | 3.61% | 52.7%
70 | c1ccc(Cn2c(N=Nc3c(Nc4ccccc4)ccc4ccccc34)nc3ccccc32)cc1 | 62.1% | 106% | 102% | 100%
71 | COc1ccc(OC)c(C2C3=C(CC(C)(C)CC3=O)N(c3ccc(Cl)c(Cl)c3)C3=C2C(=O)CC(C)(C)C3)c1 | 13.6% | 67.1% | 13.8% | 79.2%

Reference: the supplement of paper PMC3842684
